In PubChem BioAssay (NCI):
This is part of a sample that, as a whole, favours compounds with a hit. Of some 83,000 tested, about 20% had one in any assay.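 For each line, cells grew in 96-well plates with the test compound present at a single concentration for 48 hours.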 Values without a mark were called inactive. Active and inactive are the calls of the source. The calls were made as follows: active = growth percent below 10; inactive = the rest.

Test system: HL-60(TB) leukemia
Experiment: NCI-60 one-dose screen, 48 h (100 = growth as untreated, 0 = no growth, -100 = all killed)
Conditions: 10 µM unless noted

SMILES | growth
COC(=O)C[Se]C(=O)Cc1c(C)n(C(=O)c2ccc(Cl)cc2)c2ccc(OC)cc12 | -20.9% (active)
O=C(NNc1nc2cc(F)cc(F)c2n2cccc12)c1cnccn1 | -25% (active)
Oc1ccc(CSc2nnc(-c3ccc(Br)cc3)o2)c2cccnc12 | 23%
O=C(CCCCCCNC(=O)C(O)(O)C(F)(F)F)Nc1ccc(Cl)cc1 | 9.84% (active)
COc1cc(-c2noc(C[C@@H](NC(=O)OCc3ccccc3)C(C)C)n2)cc(OC)c1OC | 100%
CSc1ccc2c(c1)N(C(=O)/C(C#N)=C/c1c[nH]c3ccccc13)c1ccccc1S2 | 12.8%
O=C1NC(=O)c2c1c1c3ccccc3ccc1c1[nH]c3ccccc3c21 | 16.8%
CNCc1cccc2c1OCCCCCCC(C)(O)CC(C)(C)S(=O)(=O)c1ccc(cc1)-c1cnc(N)c(n1)C(=O)N2 (stereo not given) | -44.1% (active)
O=C1Nc2cc(Cl)ccc2/C1=C\c1ccc(OCc2ccc(Br)cc2F)cc1 | 66.2%
N#C/C(=C\c1ccc(-c2ccc(Cl)c(Cl)c2)o1)C(=O)Nc1ncc(Cc2ccc(Cl)cc2)s1 | 51.5%
